Experimental data from PubChem BioAssay (EPA / NIEHS).
Values joined by “and” are separate entries in the source; they are usually repeats but may differ in a detail not shown here. Identical values can stand only once. Some structures have more than one record in an assay (separate samples or runs), and their calls can disagree. Active and inactive are the calls of the source. How the source made its calls: active means hit-call score of the fitted dose curve at least 0.9, where 1 is the maximum; inactive means score below 0.9.

Tests used:
[1] = read-out: Interleukin-8 (IL8), CXCL8 (gene 3576); experiment: BSK_CASM3C_IL8: BioMAP Diversity Plus: CASM3C Assay for Interleukin-8 (IL8) Biomarker Activity (AID 2283042); conditions: primary human coronary artery smooth muscle cells; actives raise or lower the signal;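 further: IL-8 protein level quantified by ELISA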
[2] = read-out: Human Leukocyte Antigen - DR isotype (HLADR), HLA-DRA (gene 3122); experiment: BSK_CASM3C_HLADR: BioMAP Diversity Plus: CASM3C Assay for Human Leukocyte Antigen - DR isotype (HLADR) Biomarker Activity (AID 2283043); conditions: primary human coronary artery smooth muscle cells; actives raise or lower the signal;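 further: cell-surface HLA-DR protein level quantified by ELISA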
[3] = read-out: Macrophage colony-stimulating factor (MCSF), CSF1 (gene 1435); experiment: BSK_CASM3C_MCSF: BioMAP Diversity Plus: CASM3C Assay for Macrophage colony-stimulating factor (MCSF) Biomarker Activity (AID 2283044); conditions: primary human coronary artery smooth muscle cells; actives raise or lower the signal;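 further: M-CSF protein amount quantified by ELISA after 24 h exposure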
[4] = read-out: Low-density lipoprotein receptor (LDLR), LDLR (gene 3949); experiment: BSK_CASM3C_LDLR: BioMAP Diversity Plus: CASM3C Assay for Low-density lipoprotein receptor (LDLR) Biomarker Activity (AID 2283045); conditions: primary human coronary artery smooth muscle cells; actives raise or lower the signal;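 further: LDLR protein level on the cell surface quantified by ELISA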
[5] = read-out: Monocyte Chemoattractant Protein-1 (MCP1), CCL2 (gene 6347); experiment: BSK_CASM3C_MCP1: BioMAP Diversity Plus: CASM3C Assay for Monocyte Chemoattractant Protein-1 (MCP1) Biomarker Activity (AID 2283046); conditions: primary human coronary artery smooth muscle cells; actives raise or lower the signal;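 further: MCP-1 level quantified by ELISA 24 h after dosing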
[6] = BSK_CASM3C_Proliferation: Cell Proliferation Assessment in the BioMAP Diversity Plus: CASM3C Assay (AID 2283047); conditions: primary human coronary artery smooth muscle cells;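 further: sulforhodamine B total protein stain as relative cell number at 560 nm; sub-confluent cells exposed 48 h before staining; fitted both ways against DMSO so gain or loss of cell number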
[7] = read-out: Monokine induced gamma interferon (MIG), CXCL9 (gene 4283); experiment: BSK_CASM3C_MIG: BioMAP Diversity Plus: CASM3C Assay for Monokine induced gamma interferon (MIG) Biomarker Activity (AID 2283048); conditions: primary human coronary artery smooth muscle cells; actives raise or lower the signal;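 further: MIG protein level measured by ELISA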
[8] = read-out: serum amyloid A (SAA), SAA1 (gene 6288); experiment: BSK_CASM3C_SAA: BioMAP Diversity Plus: CASM3C Assay for serum amyloid A (SAA) Biomarker Activity (AID 2283049); conditions: primary human coronary artery smooth muscle cells; actives raise or lower the signal;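 further: SAA protein level quantified by ELISA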
[9] = BSK_CASM3C_SRB: Viability Assessment in the BioMAP Diversity Plus: CASM3C Assay (AID 2283050); conditions: primary human coronary artery smooth muscle cells;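 further: total protein by SRB staining as cytotoxicity measure in parallel cultures; cells exposed to compound for 24 h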
[10] = read-out: Thrombomodulin, THBD (gene 7056); experiment: BSK_CASM3C_Thrombomodulin: BioMAP Diversity Plus: CASM3C Assay for Thrombomodulin Biomarker Activity (AID 2283051); conditions: primary human coronary artery smooth muscle cells; actives raise or lower the signal;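 further: thrombomodulin protein level measured by ELISA 24 h after dosing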
[11] = read-out: Tissue Factor, F3 (gene 2152); experiment: BSK_CASM3C_TissueFactor: BioMAP Diversity Plus: CASM3C Assay for Tissue Factor Biomarker Activity (AID 2283052); conditions: primary human coronary artery smooth muscle cells; actives raise or lower the signal;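 further: cell surface tissue factor protein level read by ELISA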
[12] = read-out: Interferon-gamma inducible Protein 10 (IP10), CXCL10 (gene 3627); experiment: BSK_hDFCGF_IP10: BioMAP Diversity Plus: hDFCGF Assay for Interferon-gamma inducible Protein 10 (IP10) Biomarker Activity (AID 2283053); conditions: primary human foreskin fibroblasts; actives raise or lower the signal
Outline: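 IP-10 levels, quantified by ELISA, are taken from human foreskin fibroblast cultures 24 h after chemical treatment, with DMSO serving as negative control and baseline for bidirectional analysis.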

[13] = read-out: Urokinase-type plasminogen activator receptor (uPAR), PLAUR (gene 5329); experiment: BSK_CASM3C_uPAR: BioMAP Diversity Plus: CASM3C Assay for Urokinase-type plasminogen activator receptor (uPAR) Biomarker Activity (AID 2283054); conditions: primary human coronary artery smooth muscle cells; actives raise or lower the signal;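 further: cell-surface uPAR protein level quantified by ELISA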
[14] = read-out: Vascular cell adhesion molecule 1 (VCAM1), VCAM1 (gene 7412); experiment: BSK_CASM3C_VCAM1: BioMAP Diversity Plus: CASM3C Assay for Vascular cell adhesion molecule 1 (VCAM1) Biomarker Activity (AID 2283055); conditions: primary human coronary artery smooth muscle cells; actives raise or lower the signal;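 further: VCAM-1 protein level quantified by ELISA on the cells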
[15] = read-out: Collagen III, COL3A1 (gene 1281); experiment: BSK_hDFCGF_CollagenIII: BioMAP Diversity Plus: hDFCGF Assay for Collagen III Biomarker Activity (AID 2283056); conditions: primary human foreskin fibroblasts; actives raise or lower the signal
Outline: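 ELISA readout of Collagen III in human dermal (foreskin) fibroblasts, taken 24 h post-treatment. Gain or loss relative to DMSO vehicle fitted in both directions.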

[16] = read-out: Epidermal growth factor receptor (EGFR), EGFR (gene 1956); experiment: BSK_hDFCGF_EGFR: BioMAP Diversity Plus: hDFCGF Assay for Epidermal growth factor receptor (EGFR) Biomarker Activity (AID 2283057); conditions: primary human foreskin fibroblasts; actives raise or lower the signal
Outline: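 Measured by ELISA: EGFR levels on primary human foreskin fibroblasts 24 h after chemical treatment, analysed relative to DMSO with bidirectional fitting.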

[17] = read-out: Interleukin-8 (IL8), CXCL8 (gene 3576); experiment: BSK_hDFCGF_IL8: BioMAP Diversity Plus: hDFCGF Assay for Interleukin-8 (IL8) Biomarker Activity (AID 2283058); conditions: primary human foreskin fibroblasts; actives raise or lower the signal
Outline: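 IL-8 levels read by ELISA at 24 hours after dosing human skin fibroblast cultures. Parallel SRB staining assessed overt cytotoxicity, and gain or loss of signal was fitted against DMSO control.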

[18] = BSK_hDFCGF_Proliferation: Cell Proliferation Assessment in the BioMAP Diversity Plus: hDFCGF Assay (AID 2283059); conditions: primary human foreskin fibroblasts;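 further: curves fitted for both rise and fall of signal versus DMSO baseline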
Outline: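 Total protein read at 560 nm after 0.1% SRB staining of TCA-fixed human skin fibroblasts, […]. Activity is fitted in both directions relative to DMSO as baseline.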

[19] = read-out: Macrophage colony-stimulating factor (MCSF), CSF1 (gene 1435); experiment: BSK_hDFCGF_MCSF: BioMAP Diversity Plus: hDFCGF Assay for Macrophage colony-stimulating factor (MCSF) Biomarker Activity (AID 2283060); conditions: primary human foreskin fibroblasts; actives raise or lower the signal
Outline: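 M-CSF levels read by ELISA at 24 h post-dosing in human skin fibroblasts. Parallel cultures stained with SRB assessed cytotoxicity at the same time point; response fitted in both directions against the DMSO baseline.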

[20] = BSK_hDFCGF_SRB: Viability Assessment in the BioMAP Diversity Plus: hDFCGF Assay (AID 2283061); conditions: primary human foreskin fibroblasts;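 further: cells exposed to compound for 24 h before the read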
Outline: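 Viability was read as total protein: after 10% TCA fixation, wells were stained with 0.1% sulforhodamine B and read at 560 nm. Primary human foreskin fibroblasts were dosed for 24 h, with bidirectional fitting versus DMSO.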

Measured: AC50

COCC(C)OCC(C)O (stereo not given)
inactive: all assays above

CCC(=C(c1ccc(O)cc1)c1ccc(OCCN(C)C)cc1)c1ccccc1
active: [1] 24.4 µM | [2] 17.4 µM | [3] 18.4 µM | [4] 22.7 µM | [5] 24 µM | [6] 9.11 µM | [7] 24.8 µM | [8] 22.8 µM | [9] 22.2 µM | [11] 15.8 µM | [12] 10.5 µM | [13] 20.3 µM | [14] 22.3 µM | [15] 7.58 µM | [17] 12.8 µM | [18] 4.77 µM | [19] 10.2 µM | [20] 10.7 µM
inactive: [10] | [16]

c1ccc2c(c1)Cc1ccccc1-2
inactive: all assays above

CCCCCCCC(=O)O
inactive: all assays above

CCCOC(=O)c1ccc(O)cc1
inactive: all assays above

CN(C)C=O
inactive: all assays above

C=C(C)C(=O)OCCC(F)(F)C(F)(F)C(F)(F)C(F)(F)C(F)(F)C(F)(F)F
active: [2] 20 µM | [4] 12.1 µM | [6] 13.5 µM | [18] 13.8 µM | [19] 23.2 µM
inactive: [1] | [2] | [3] | [4] | [5] | [6] | [7] | [8] | [9] | [10] | [11] | [12] | [13] | [14] | [15] | [16] | [17] | [18] | [19] | [20]

Nc1cccc2c(N)cccc12
active: [12] 29.1 µM | [18] 5.91 µM | [19] 12.9 µM
inactive: all other assays above

OCCC(F)(F)C(F)(F)C(F)(F)C(F)(F)C(F)(F)C(F)(F)C(F)(F)C(F)(F)F
active: [1] 42.7 µM | [2] 20 µM and 27.5 µM and 18.9 µM | [3] 38.6 µM and 30 µM | [4] 58.8 µM and 55.4 µM | [5] 48.6 µM and 47.4 µM | [6] 20 µM and 22.5 µM and 21.8 µM | [7] 46.4 µM and 46.8 µM | [8] 43 µM and 37.9 µM | [9] 48.7 µM and 40.5 µM | [11] 30 µM and 18.4 µM | [12] 14.6 µM and 11.2 µM | [13] 42.3 µM and 43.7 µM | [14] 12.3 µM and 23.2 µM and 11.5 µM | [15] 18.3 µM and 11.9 µM | [17] 19.2 µM and 17.4 µM | [18] 11.4 µM and 5.06 µM | [19] 13.8 µM and 12.1 µM | [20] 13.8 µM and 15.5 µM
inactive: [1] | [3] | [4] | [5] | [7] | [8] | [9] | [10] | [11] | [12] | [13] | [15] | [16] | [17] | [18] | [19] | [20]

CC(C)(C)c1cc(C(C)(C)C)c(O)c(C(C)(C)C)c1
active: [4] 11.8 µM | [10] 6.88 µM | [12] 32.8 µM | [15] 29.3 µM | [17] 31.5 µM | [18] 10.8 µM | [19] 31.5 µM | [20] 32 µM
inactive: all other assays above
